The values below come from PubChem BioAssay.

Activity calls are given as the source filed them.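 Rule for the calls, unless noted: active = compound raises GLP1 secretion from the human gut endocrine cells, with no numeric limit stated; inactive = the rest.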

The nature of test [1]: stimulators of nuclear beta-catenin in C2C12, primary screen, imaging, WNT3A-conditioned medium, mouse C2C12, NPC library (AID 1117326; in the data active = nuclear beta-catenin stimulation mostly above about 4.2%, no sharp cut-off; inactive = mostly below about 10%). The settings on record: stronger effect = higher value.
Test [2] is described as follows: stimulators of insulin release from INS-1E, primary screen, cell-based, 5 mM glucose, NPC library (AID 1117329;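 active = compound raises insulin release from rat beta cells at 5 mM glucose, no numeric limit stated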). The settings on record: rat INS-1E insulin secretion, at 10 µM, stronger effect = higher value.
Test [3] is described as follows: growth inhibition of GSK3B-pretreated HCT116 cells – cell-based, CellTiter-Glo, 0.2 to 20 µM (AID 1117336;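 active = compounds lowering colon cancer cell viability after pretreatment blocking the GSK3B kinase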). As to conditions: HCT116 viability after GSK3B inhibitor, at 20 µM, stronger effect = higher value.
A short description of test [4]: inhibition of endothelial tube formation, primary screen, imaging, VEGF stimulated, CD31 staining, tube area, NPC library (AID 1117340;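 active = compound that reduces growth-factor-driven endothelial tube area in a mixed cell culture, no cutoff stated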). As to conditions: VEGF-stimulated ADSC/ECFC co-culture, at 10 µM, stronger effect = higher value.
Test [5] is described as follows: glucagon-like peptide 1 release enhancers, primary assay, NCI-H716 cell line, NPC library (AID 1117341). As to conditions: NCI-H716 cells, at 10 µM, stronger effect = higher value.
The nature of test [6]: HCT116 colon cancer cell growth inhibition, primary screen, CellTiter-Glo luminescence, NPC library (AID 1117342;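 active = compounds that lower survival of HCT116 colon cancer cells in the luminescence readout, no numeric limit stated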). The settings on record: at 20 µM (top of the series).
Test [7] can be described thus: CellTiter-Glo luminescent readout of SW480 viability loss, NPC library primary (AID 1117343;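 active = compounds that lower viability of the colon cancer cells in the luminescence readout, with no numeric limit stated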). The settings on record: CellTiter-Glo luminescence; at 20 µM (top of the series).
Test [8] is described as follows: decreased DLD-1 cellular survival, CellTiter-Glo luminescent readout, NPC compound collection, primary HTS (AID 1117346;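 active = compounds that lower survival of DLD-1 colon cancer cells in the luminescence readout, no cutoff given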). The settings on record: DLD-1 viability, CellTiter-Glo luminescence; at 20 µM (top of the series).
Test [9] is described as follows: kinase inhibitors against Plasmodium liver-stage infection, cell-based, known kinase inhibitor set, luminescence, hepatoma host viability (AID 624392; call rule not given here;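 note: infected cells incubated roughly two days before readout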). The settings on record: Plasmodium liver stage in hepatoma cells, luciferase luminescence, concentration not given here; liver cell % of control: measured here: host liver cell viability; parasite % of control: stronger effect = lower value.

The nature of test [10]: modulators of glucocorticoid suppression of NF-kB, cell-based, luciferase, IL-1B stimulus, dexamethasone (AID 624486; call rule not given here;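 for percent of negative control (+Dex): 100% = mean signal of vehicle control wells on the plate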). As to conditions: NF-kB luciferase reporter, IL-1B + dexamethasone, luminescence; percent of negative control (+Dex): actives lie on both sides, concentration not given here; z-score: measured here: IL-1B alone, no Dex.
Test [11] is described as follows: kinase inhibitors altering Pseudomonas killing of worms, whole organism (AID 651566; call rule not given here;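 note: tested at 14 µM; sign flipped so higher z means a lower ratio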). The settings on record: C. elegans killed by P. aeruginosa, survival ratio.
A short description of test [12]: activators of macrophage pro-inflammatory response, cell-based, murine, luminescence (AID 652131; call rule not given here). As to conditions: murine macrophage pro-inflammatory reporter, stronger effect = higher value.
Test [13] deals with Cellular tumor antigen p53 (Homo sapiens) (UniProt P04637). Kind of test: kinase inhibitors altering GFP-p53 stability in HPV16-positive cells, imaging, known kinase inhibitor set, EGFP/DsRed ratio (AID 1053116; call rule not given here;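 note: cells exposed to compounds for 24 h at 37 °C before reading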). As to conditions: stronger effect = higher value; EGFP object count: measured here: GFP-p53 positive objects count.
A short description of test [14]: IRF3 reporter activation in THP-1 macrophages, cell-based, PMA-stimulated THP-1, luminescence (AID 1053176; call rule not given here). The settings on record: PMA-differentiated THP-1, IRF3 reporter luminescence; stronger effect = higher value.
A short description of test [15]: survival rescue of mitochondrial mutant cells in low glucose, primary screen, MELAS cybrids, Rieske KO mouse fibroblasts, CellTiter-Glo (AID 1508586;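 active = mean z-score across replicates of 1.96 or higher in either the MELAS or the Rieske mutant cell line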;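 note: z relative to plate mean and SD of compound and empty wells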).

Chain of Cellular tumor antigen p53 (Homo sapiens) (P04637 whole entry, looked up): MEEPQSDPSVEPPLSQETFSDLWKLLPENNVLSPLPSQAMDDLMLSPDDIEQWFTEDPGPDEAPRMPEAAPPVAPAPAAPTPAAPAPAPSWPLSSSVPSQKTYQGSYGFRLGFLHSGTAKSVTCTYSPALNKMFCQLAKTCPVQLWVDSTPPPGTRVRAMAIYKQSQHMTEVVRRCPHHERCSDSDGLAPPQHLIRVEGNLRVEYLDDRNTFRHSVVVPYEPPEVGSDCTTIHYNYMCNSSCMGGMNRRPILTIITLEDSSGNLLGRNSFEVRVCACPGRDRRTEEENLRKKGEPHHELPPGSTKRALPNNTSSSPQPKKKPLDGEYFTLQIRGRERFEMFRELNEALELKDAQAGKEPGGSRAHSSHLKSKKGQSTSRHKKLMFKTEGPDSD

Take `CC(C)=CC1C(C(=O)OCN2C(=O)C3=C(CCCC3)C2=O)C1(C)C` (centres undefined): the nuclear beta-catenin stimulation in test [1] (at 10 µM) is 2.5% (inactive); in [1] (stimulation, at 2 µM), 0.7%. For the same compound, in [2], the insulin secretion stimulation is -1.8% (inactive). The viability decrease in test [3] is 34.8% (inactive). Moreover, in [4], the tube area decrease is 16% (inactive). In test [5], the GLP1 secretion stimulation was -0.5% (inactive). The inhibition of viability in [6] was 38.2% (inactive). Further, the viability decrease (inhibition) was 63% (active) in test [7] and 5% (inactive) in test [8].

On to `Nc1ccccc1C(=O)O`, for which the nuclear beta-catenin stimulation was 1.8% (inactive) in test [1] (at 10 µM) and 1.3% in test [1] (stimulation, at 2 µM). In addition, the insulin secretion stimulation in [2] is 0.9% (inactive). Also, the viability decrease in test [3] was -0.1% (inactive). Besides, in test [4], the tube area decrease is -2.6% (inactive). Besides, the GLP1 secretion stimulation in test [5] was 1.1% (inactive). In [6], the inhibition of viability is 6.4% (inactive). The viability decrease (inhibition) was 11.5% (inactive) in test [7] and -8.85% (inactive) in test [8].

As for `CC(Cc1ccc2c(c1)OCO2)NCC(O)c1ccc(O)c(O)c1` (centres undefined), the nuclear beta-catenin stimulation is 2.6% (inactive) in test [1] (at 10 µM) and -0.2% in test [1] (stimulation, at 2 µM). In test [2], the insulin secretion stimulation is 2.9% (inactive). Moreover, the viability decrease in test [3] is 38.3% (inactive). Further, the tube area decrease in [4] is 21.3% (inactive). Further, the GLP1 secretion stimulation in test [5] is -2% (inactive). Also, the inhibition of viability in test [6] was 25.8% (inactive). Moreover, the viability decrease (inhibition) in test [7] was 40.4% (inactive); in test [8] it was 14.6% (inactive).

For the compound `O=c1c(C2CC(c3ccc(-c4ccc(Br)cc4)cc3)Cc3ccccc32)c(O)sc2ccccc12` (centres undefined), the nuclear beta-catenin stimulation is 0% (inactive) in test [1] (at 10 µM) and -2.4% in test [1] (stimulation, at 2 µM). For the same compound, the insulin secretion stimulation in [2] was 1.05% (inactive). Also, the viability decrease in test [3] was 117% (active). Further, the tube area decrease in test [4] was 34.2% (inactive). Besides, in [5], the GLP1 secretion stimulation was 4.8% (inactive). Also, in test [6], the inhibition of viability is 123% (active). Moreover, the viability decrease (inhibition) in test [7] was 157% (active); in [8], 101% (active).

In turn, `CNC(=O)Oc1cc(C)c(/C=C/c2cncc(C(=O)NC)c2)c(C)c1` returned a liver cell % of control in test [9] of 111%. In addition, in test [9], the parasite % of control was 110% (inactive). Further, the percent of negative control (+Dex) in test [10] was 107% (inactive). Moreover, the z-score in test [10] was 1.96; in test [11] it was -0.2 (inactive); in test [12], -0.101 (inactive); in test [15] (MELAS cybrid survival, CellTiter-Glo 48 h, stronger effect = higher value) it was -0.555 (inactive); in test [15] (Rieske KO mouse fibroblast survival, CellTiter-Glo 72 h) it was 0.0985. In addition, the EGFP object count in [13] came out at 1. The EGFP/DsRed ratio in [13] was 0.0984 (inactive). The fraction signal in [14] was -0.0105 (inactive).

`Cc1ccc([N+](=O)[O-])[c]2c1[O][Hg]2`: the nuclear beta-catenin stimulation in test [1] (at 10 µM) is 20.9% (active); in [1] (stimulation, at 2 µM), 66.9%. Moreover, the insulin secretion stimulation in [2] is 87.1% (active). For the same compound, in test [3], the viability decrease was 99.5% (active). The tube area decrease in test [4] is 105% (active). Also, the GLP1 secretion stimulation in test [5] is 64.6% (active). Moreover, the inhibition of viability in [6] is 100% (active). Also, the viability decrease (inhibition) in [7] was 134% (active); in test [8], 103% (active).

With `Cc1ccc2c(c1)C1CN(C)CCC1N2` (centres undefined), the nuclear beta-catenin stimulation in test [1] (at 10 µM) is -0.3% (inactive); in [1] (stimulation, at 2 µM), 0.7%. The insulin secretion stimulation in test [2] is -0.9% (inactive). Also, the viability decrease in [3] is 1.05% (inactive). Further, the tube area decrease in test [4] is -17.5% (inactive). For the same compound, in [5], the GLP1 secretion stimulation was 6.1% (inactive). In addition, in test [6], the inhibition of viability is 5.2% (inactive). In addition, the viability decrease (inhibition) is 22.4% (inactive) in [7] and 0.7% (inactive) in test [8].

In the case of `CCN(CC)CCOC(=O)C(C)(c1ccccc1)c1ccccc1`, the nuclear beta-catenin stimulation in test [1] (at 10 µM) was 1.1% (inactive); in [1] (stimulation, at 2 µM), 0.8%. In addition, the insulin secretion stimulation in test [2] is 27.8% (active). Also, the viability decrease in [3] is 36.8% (inactive). For the same compound, the tube area decrease in [4] was 0.6% (inactive). For the same compound, the GLP1 secretion stimulation in [5] was 8.1% (inactive). For the same compound, in test [6], the inhibition of viability is 49.8% (inactive). The viability decrease (inhibition) was 22.2% (inactive) in [7] and 17.9% (inactive) in test [8].
